Results: PubChem BioAssay (Tox21)
Results filed as inconclusive are left out. The source made the active and inactive calls. Unless noted, calls come from the whole dose curve.

Key:
[1] = Nuclear factor erythroid 2-related factor 2/antioxidant responsive element (Nrf2/ARE) small molecule agonists: qHTS cell viability counter screen in human keratinocytes (AID 1919968; active = well fitted curve in the direction sought with a large enough effect in the repeat runs; an effect the other way counts as inactive or inconclusive; note: nearly all actives have a fitted effect of over 55% in size; note: potency is the fitted concentration of half-maximal effect)
Summary of the method: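 CellTiter-Fluor fluorescence, read 1 h after reagent, gave viability in the same wells as the ARE-luciferase assay. KeratinoSens cells (1,500/well) had 23 h compound exposure at 37 C/5% CO2 following 5 h plating.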

[2] = Nuclear factor erythroid 2-related factor 2/antioxidant responsive element (Nrf2/ARE) small molecule agonists: luciferase reporter gene qHTS assay in human keratinocytes (AID 1919969); note: nearly all actives have a fitted effect of over 35% in size
[3] = biological target: KiSS-1 receptor (Homo sapiens) (UniProt Q969F8); assay: Human kisspeptin (KISS1R) small molecule agonists, calcium flux assay in KISS1R-HEK293 cells (AID 1920064; active = well fitted curve in the direction sought with a large enough effect in the repeat runs; an effect the other way counts as inactive or inconclusive)
Sequence of KiSS-1 receptor (Homo sapiens) (Q969F8 whole entry, looked up): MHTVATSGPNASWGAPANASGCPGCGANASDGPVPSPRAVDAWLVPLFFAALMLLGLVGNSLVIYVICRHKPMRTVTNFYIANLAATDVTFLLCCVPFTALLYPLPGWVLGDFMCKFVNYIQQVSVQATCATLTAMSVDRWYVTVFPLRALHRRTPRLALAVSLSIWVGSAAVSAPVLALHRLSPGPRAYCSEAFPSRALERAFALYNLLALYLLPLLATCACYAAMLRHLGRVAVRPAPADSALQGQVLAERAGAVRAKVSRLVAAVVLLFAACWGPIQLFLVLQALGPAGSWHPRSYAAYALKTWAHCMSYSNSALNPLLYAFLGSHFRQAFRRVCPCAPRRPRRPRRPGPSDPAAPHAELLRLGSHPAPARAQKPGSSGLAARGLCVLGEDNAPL
Summary of the method: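 Agonist mode: intracellular calcium rise tracked at 1 s intervals over 3 min (480/540 nm) immediately after compound addition to dye-loaded KISS1R-HEK293 stable cells. Each compound tested at 15 concentrations in triplicate.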

[4] = G protein-coupled receptor (GPCR) small molecule agonists, calcium flux assay: HEK293 wild type cell line counter screen (AID 1920065)
Summary of the method: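 Calcium flux counter screen: compound added in agonist mode at 15 concentrations in triplicate to dye-loaded parental HEK293 cells. Fluorescence (480/540) read kinetically for 3 min; ATP served as positive control.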

[5] = p53 small molecule agonists, cell-based qHTS assay with human liver microsomes (AID 1963577)
Summary of the method: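 Compounds act here after metabolic activation: human liver microsomes and NADPH, both at 0.5 mg/mL final, were co-added to p53RE-bla cells. Incubation ran 16 h at 37 C, followed by LiveBLAzer detection.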

[6] = p53 small molecule agonists, cell-based qHTS assay with rat liver microsomes (AID 1963578)
Summary of the method: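 Read-out is beta-lactamase reporter fluorescence (LiveBLAzer, 2 h, room temperature, dark) in p53RE-bla cells treated 16 h at 37 C with compound, rat liver microsomes and NADPH, both 0.5 mg/mL final.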

[7] = p53 small molecule agonists, cell-based qHTS assay with human liver microsomes: qHTS cell viability counter screen (AID 1963579); note: nearly all actives have a fitted effect of over 45% in size
Summary of the method: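 Cells carrying the p53 response-element beta-lactamase reporter are treated for 16 h at 37 C with test compounds in the presence of human liver microsomes and NADPH (both 0.5 mg/mL final); ATP-based CellTiter-Glo luminescence then reports viability.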

[8] = p53 small molecule agonists, cell-based qHTS assay with rat liver microsomes: qHTS cell viability counter screen (AID 1963580); note: nearly all actives have a fitted effect of over 45% in size
Summary of the method: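 Cytotoxicity counter screen: intracellular ATP read by CellTiter-Glo luminescence in the p53 reporter wells. HCT-116 p53RE-bla cells were treated for 16 h at 37 C alongside rat liver microsomes and NADPH, each 0.5 mg/mL final.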

[9] = p53 small molecule agonists, cell-based qHTS assay: qHTS cell viability counter screen (AID 1963581); note: nearly all actives have a fitted effect of over 45% in size
Summary of the method: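 Counter screen read by CellTiter-Glo luminescence (ATP content, 30 min at room temperature), run in the same wells as the beta-lactamase reporter read. HCT-116 p53RE-bla cells saw compounds for 16 h at 37 C.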

[10] = biological target: 5-hydroxytryptamine receptor 2A (Homo sapiens) (UniProt P28223); assay: 5-hydroxytryptamine receptor 2A (HTR2A) small molecule agonists, cell-based qHTS assay (AID 1963587); note: nearly all actives have a fitted effect of over 30% in size
Sequence of 5-hydroxytryptamine receptor 2A (Homo sapiens) (P28223 whole entry, looked up): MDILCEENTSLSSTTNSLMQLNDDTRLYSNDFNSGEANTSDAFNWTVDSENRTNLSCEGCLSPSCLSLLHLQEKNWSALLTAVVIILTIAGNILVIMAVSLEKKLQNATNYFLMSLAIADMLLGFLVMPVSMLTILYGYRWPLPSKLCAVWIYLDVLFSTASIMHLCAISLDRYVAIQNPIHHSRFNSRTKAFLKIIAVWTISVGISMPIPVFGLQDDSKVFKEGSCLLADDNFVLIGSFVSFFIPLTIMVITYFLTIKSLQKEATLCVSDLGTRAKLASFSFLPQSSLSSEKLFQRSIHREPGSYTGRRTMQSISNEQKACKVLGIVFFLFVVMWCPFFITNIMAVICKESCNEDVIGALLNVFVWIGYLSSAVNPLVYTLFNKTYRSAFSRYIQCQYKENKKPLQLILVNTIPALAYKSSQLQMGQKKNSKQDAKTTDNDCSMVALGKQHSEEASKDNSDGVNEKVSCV
Summary of the method: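 Kinetic calcium-flux fluorescence (2 min, 1 sec intervals) after compound addition in agonist mode. HTR2A-CHO cells were cultured 18 h, then dye-loaded 1 h at 37 C.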

[11] = biological target: Muscarinic acetylcholine receptor M1 (Homo sapiens) (UniProt P11229); assay: Cholinergic receptor muscarinic 1 (CHRM1) small molecule antagonists, cell-based qHTS assay (AID 1963588); note: nearly all actives have a fitted effect of over 40% in size
Sequence of Muscarinic acetylcholine receptor M1 (Homo sapiens) (P11229 whole entry, looked up): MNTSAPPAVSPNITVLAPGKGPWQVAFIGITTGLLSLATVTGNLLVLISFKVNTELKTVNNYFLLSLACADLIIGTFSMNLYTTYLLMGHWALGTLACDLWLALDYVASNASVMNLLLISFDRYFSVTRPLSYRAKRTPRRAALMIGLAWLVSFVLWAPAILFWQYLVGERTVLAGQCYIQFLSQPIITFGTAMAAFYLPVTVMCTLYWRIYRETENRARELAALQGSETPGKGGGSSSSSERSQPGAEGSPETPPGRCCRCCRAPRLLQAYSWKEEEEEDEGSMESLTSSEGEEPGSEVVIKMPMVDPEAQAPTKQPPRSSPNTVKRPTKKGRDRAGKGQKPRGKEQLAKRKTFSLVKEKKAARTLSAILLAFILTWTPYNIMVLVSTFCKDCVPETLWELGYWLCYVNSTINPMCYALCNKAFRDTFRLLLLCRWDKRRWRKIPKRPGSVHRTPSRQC
Summary of the method: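 Compounds were tested at 15 concentrations in three independent runs. Dye-loaded CHRM1-CHO cells were exposed 5 min at room temperature before stimulation by acetylcholine added at 50nM. Intracellular calcium was read kinetically on FDSS for 3 min.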

[12] = biological target: Muscarinic acetylcholine receptor M1 (Homo sapiens) (UniProt P11229); assay: Cholinergic receptor muscarinic 1 (CHRM1) small molecule agonists, cell-based qHTS assay (AID 1963589); note: nearly all actives have a fitted effect of over 35% in size
Summary of the method: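 Agonist-mode calcium-flux screen: compounds at 15 concentrations, three independent runs, were pin-transferred onto dye-loaded human CHRM1-CHO cells. Fluorescence was then recorded kinetically every second over minutes.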

[13] = cAMP Responsive Elements (CRE) small molecule agonists, cell-based qHTS assay (AID 1963590)
Summary of the method: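 Agonist mode: compound added to CRE-bla HEK 293T cells (2,000/well, 18 h after plating) for 3 h at 37 C/5% CO2. Reporter activity detected via FRET beta-lactamase substrate, 2 h room-temperature loading.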

[14] = cAMP Responsive Elements (CRE) small molecule antagonists, cell-based qHTS assay (AID 1963591; active = well fitted inhibition curve with a large enough effect in the signal ratio in the repeat runs, not every such curve was filed as active; the % refers to the signal ratio)
Summary of the method: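 Antagonist mode: compounds are added alongside the adenylyl cyclase activator NKH477 (0.25 uM final) to CRE-bla HEK293T cells for 3 h. LiveBLAzer FRET substrate, 2 h at room temperature, reports bla expression.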

[15] = biological target: Beta-2 adrenergic receptor (Homo sapiens) (UniProt P07550); assay: Adrenergic beta2 receptor (ADRB2) small molecule antagonists, cell-based qHTS assay (AID 1963592); note: series mostly up to about 92 µM; nearly all actives have a fitted effect of over 50% in size
Sequence of Beta-2 adrenergic receptor (Homo sapiens) (P07550 whole entry, looked up): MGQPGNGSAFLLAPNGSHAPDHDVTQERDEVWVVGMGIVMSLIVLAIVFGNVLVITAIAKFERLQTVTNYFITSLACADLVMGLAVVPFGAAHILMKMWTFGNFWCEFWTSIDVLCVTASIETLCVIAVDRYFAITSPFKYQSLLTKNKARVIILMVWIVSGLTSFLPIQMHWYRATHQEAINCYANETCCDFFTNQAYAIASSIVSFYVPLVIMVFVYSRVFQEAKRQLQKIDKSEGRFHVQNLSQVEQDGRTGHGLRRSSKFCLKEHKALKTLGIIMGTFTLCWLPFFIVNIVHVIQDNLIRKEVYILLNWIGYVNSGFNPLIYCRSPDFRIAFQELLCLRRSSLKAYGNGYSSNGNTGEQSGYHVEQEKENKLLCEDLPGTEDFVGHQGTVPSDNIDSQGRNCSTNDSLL
Summary of the method: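 Assay format: CHO-ADRB2 cells, 18-20hr seeding at 37C/5% CO2, then compound plus 1nM isoproterenol agonist mix for 0.5hr RT. Homogeneous time-resolved fluorescence cAMP detection after 1hr, expressed as 665/615 nm ratio.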

[16] = biological target: D(2) dopamine receptor (Homo sapiens) (UniProt P14416); assay: Dopamine D2 receptor (DRD2) small molecule agonists, cell-based qHTS assay (AID 1963594); note: nearly all actives have a fitted effect of over 35% in size
Sequence of D(2) dopamine receptor (Homo sapiens) (P14416 whole entry, looked up): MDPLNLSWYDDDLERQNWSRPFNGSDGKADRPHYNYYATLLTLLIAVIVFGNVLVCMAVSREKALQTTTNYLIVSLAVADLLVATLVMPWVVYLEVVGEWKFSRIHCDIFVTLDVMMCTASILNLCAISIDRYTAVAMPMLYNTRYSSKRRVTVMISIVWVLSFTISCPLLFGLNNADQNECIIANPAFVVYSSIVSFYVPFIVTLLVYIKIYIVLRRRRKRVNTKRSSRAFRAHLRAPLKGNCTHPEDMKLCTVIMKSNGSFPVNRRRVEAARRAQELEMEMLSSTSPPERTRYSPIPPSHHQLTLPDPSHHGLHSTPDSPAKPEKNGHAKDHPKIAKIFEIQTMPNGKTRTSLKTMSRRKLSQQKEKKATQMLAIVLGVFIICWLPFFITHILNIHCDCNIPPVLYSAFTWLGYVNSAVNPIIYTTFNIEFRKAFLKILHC
Summary of the method: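 cAMP accumulation in DRD2-HEK293 cells measured by HTRF after 1 h detection; compounds added 10 min before NKH477 (200nM […]) forskolin-analogue stimulation, 30 min at room temperature, with Ro20-1724 present at 0.1 mM final.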

[17] = biological target: D(2) dopamine receptor (Homo sapiens) (UniProt P14416); assay: Dopamine D2 receptor (DRD2) small molecule antagonists, cell-based qHTS assay (AID 1963595; active = well fitted inhibition curve with a large enough effect in the signal ratio in the repeat runs, with a control signal flat; the % refers to the signal ratio)
Summary of the method: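 HEK293 cells stably expressing DRD2, preincubated with 0.1 mM Ro20-1724 and compounds 10 min, were stimulated with 200 nM NKH477 plus 12 nM quinpirole for 30 min at room temperature; cAMP measured by HTRF (665/620 nm).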

[18] = biological target: 5-hydroxytryptamine receptor 2A (Homo sapiens) (UniProt P28223); assay: 5-hydroxytryptamine receptor 2A (HTR2A) small molecule antagonists, cell-based qHTS assay (AID 1963586); note: nearly all actives have a fitted effect of over 45% in size
Summary of the method: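 CHO cells stably expressing human HTR2A were plated for 18 h at 37 C, then loaded with calcium dye for 1 h. Compounds were preincubated 5 min at room temperature before DOI (4 nM solution) was added. Kinetic fluorescence was read for 3 min.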

[19] = p53 small molecule agonists, cell-based qHTS assay (AID 1963582; active = well fitted activation curve with a large enough effect in the signal ratio in the repeat runs, not every such curve was filed as active; the % refers to the signal ratio)
Summary of the method: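 Read-out is beta-lactamase FRET fluorescence after 2 h at room temperature with LiveBLAzer B/G substrate. p53 response element-bla cells were treated 16 h at 37 C with compounds in DMSO, added 5 h after seeding.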

Measured: Potency

N#Cc1c(F)cccc1F
not listed: [18] | [19]
inactive: all other assays above

O=S(=O)(O)c1ccc(N=Nc2c(O)ccc3ccccc23)cc1
active: [1] 61.1 µM
not listed: [9] | [10] | [13] | [14] | [17] | [19]
inactive: all other assays above

CCCCCCCCCCC(=O)O
not listed: [13] | [19]
inactive: all other assays above

ClC1=C(Cl)C1(Cl)Cl
not listed: [8] | [10]
inactive: all other assays above

OC[C@@H](O)C(O)[C@@H](O)CO (stereo partly specified)
not listed: [9] | [15]
inactive: all other assays above

CCNS(=O)(=O)c1ccc(C)cc1
not listed: [9]
inactive: all other assays above

CCC1(CO)COCOC1
not listed: [11] | [18]
inactive: all other assays above
